{
  "source": "PubChem BioAssay (Tox21)",
  "note": "Inconclusive results are not listed. The source made the active and inactive calls. The call rests on the fitted dose curve.",
  "data": [
    {"assay": "qHTS assay to identify small molecule agonists of the AP-1 signaling pathway - cell viability counter screen (AID 1159525); further: nearly all actives have a fitted effect of over 55% in size", "conditions": "ME-180 AP-1-bla cells viability, ATP luminescence, 5 h; series mostly up to 76.8 µM", "excerpt": "National Center for Advancing Translational Sciences [NCATS]\nNIH Chemical Genomics Center [NCGC]\nU.S. Environmental Protection Agency [EPA]\nNational Institutes of Environmental Health Sciences [NIEHS]\nNational Toxicology Program [NTP]\nU.S. Food and Drug Administration [FDA]\nActivator protein-1 (AP-1), a transcription factor, plays an important role in tumor genesis by regulating genes involved in cell proliferation, differentiation, apoptosis, and angiogenesis. AP-1 activity is induced by a complex network of signaling pathways that involves extracellular signals, such as growth factors. The AP-1 protein complex formed from c-Fos and c-Jun binding to the AP-1 response element results in transcriptional activation of genes containing such elements within their promoter.\nLow molecular weight molecules have been discovered and developed to modulate various components of these signaling pathways, for example, MAP kinase inhibitors. However, many points of pathway modulation remain untested due to the lack of chemical probes making this signaling locus of general interest.\nUsing a beta-lactamase reporter-gene under control of the AP-1 response element, a cell-based assay [CellSensor(TM) AP-1-bla ME-180 developed by Invitrogen Corp.] was used to measure EGF-induced signaling. The Tox21 10K library compounds were measured for their ability to positively modulate the action of EC50 EGF on reporter gene activity. Compounds were screened in a 15-pt titration series in 1536-well format. The cytotoxicity of the Tox21 compound library against this cell line was tested in parallel by measuring the intra cellular ATP content in the same wells.\nTox21 Assay Protocol Summary:\n2500 cells/5uL in Opti-MEM medium containing 0.5% dialyzed FBS, 0.1 mM NEAA, 1 mM sodium pyruvate and 10 mM HEPES was dispensed into 1536-well black wall/clear bottom plates using a Multidrop dispenser and cells were cultured at 37 degrees Celsius overnight. Next day 23 nL of compounds dissolved in DMSO, positive controls or DMSO were delivered to each well using a pin tool. The plates were incubated at 37 degrees Celsius for 5 hours. 1 uL of LiveBLAzerTM B/G FRET substrate (Solution A+B+C+D) was added to each well using a Flying Reagent Dispenser. After incubated at room temperature for 2.5 hours the plates were measured on an EnVision plate reader at Excitation 405nm, Emission1=460nm and Emission 2=530nm. The %Activity was determined from the ratio of 460nm/530nm.\nAfter the plates were read for Beta-Lactamase assay on Envision; 3 ul Cell Titer Glo (Promega) was added to measure the cytotoxicity and the plates were then incubated at RT in dark for 30 min. The luminescence was read on ViewLux (Perkin Elmer, Shelton, CT) using 6 sec exposure. ViewLux data was expressed as relative luminescence units.\nFor primary data analysis, raw plate reads for each titration point were first normalized relative to […] EGF control (100%) and DMSO only wells (basal, 0%).\nFor primary data analysis for viability assay, raw plate reads for each titration point were first normalized Tetra n-octyl ammonium bromide control (-100%) and DMSO (control, 100%).", "values": [
      {"smiles": "CCOC(=O)CC#N", "outcome": "inactive"},
      {"smiles": "CCN1CN(CC)CN(CC)C1", "outcome": "inactive"},
      {"smiles": "Nc1nc(=O)n([C@@H]2O[C@H](CO)[C@@H](O)[C@@H]2F)cc1I", "outcome": "inactive"},
      {"smiles": "CCCCCN(CCCOC)C(=O)C(CCC(=O)O)NC(=O)c1ccc(Cl)c(Cl)c1", "note": "(stereo not given)", "outcome": "inactive"},
      {"smiles": "COCCOCCOCCOC", "outcome": "inactive"},
      {"smiles": "Cc1nc(C)nc(N2C[C@@H](C)N(c3ccnc([C@@H](C)O)n3)[C@@H](C)C2)n1", "outcome": "inactive"},
      {"smiles": "Cc1cc(O)c2c(c1)C(=O)c1cccc(O)c1C2=O", "outcome": "inactive"},
      {"smiles": "C=COCCOCCOC=C", "outcome": "inactive"},
      {"smiles": "CC(=O)OC[C@H]1O[C@@H](OC(C)=O)[C@H](OC(C)=O)[C@@H]1OC(C)=O", "outcome": "inactive"},
      {"smiles": "O=c1[nH]c(=O)c2ccccc2o1", "outcome": "inactive"},
      {"smiles": "CCC(C)(C)C1CCC(=O)CC1", "outcome": "inactive"},
      {"smiles": "Nc1ccnc(=O)[nH]1", "outcome": "inactive"},
      {"smiles": "CCCCCCCC/C=C\\CCCCCCCC(=O)OC[C@@H](O)[C@H]1OC[C@H](O)[C@H]1O", "outcome": "inactive"},
      {"smiles": "O=C(/C=C/c1ccccc1)NCCO", "outcome": "inactive"},
      {"smiles": "CCC(C)(CCC(C)C)C(=O)[O-].CCC(C)(CCC(C)C)C(=O)[O-].[Zn+2]", "note": "(stereo not given)", "outcome": "inactive"},
      {"smiles": "Cc1cc(C)cc([N+](=O)[O-])c1", "outcome": "inactive"},
      {"smiles": "Cc1nc2n(c(=O)c1CCN1CCC(C(=O)c3ccc(F)cc3)CC1)CCS2", "outcome": "inactive"},
      {"smiles": "FC(F)(F)/C(=N\\OCC1OCCO1)c1ccc(Cl)cc1", "outcome": "inactive"},
      {"smiles": "CCOc1ccc(NC(=O)OC(C)C)cc1OCC", "outcome": "inactive"},
      {"smiles": "CC(Cl)COP(=O)(OCC(C)Cl)OCC(C)Cl", "note": "(stereo not given)", "outcome": "inactive"},
      {"smiles": "NS(=O)(=O)c1cc2c(cc1Cl)NC(CC1CCCC1)NS2(=O)=O", "note": "(stereo not given)", "outcome": "inactive"},
      {"smiles": "COc1cccc2sc(N)nc12", "outcome": "inactive"},
      {"smiles": "CC(=O)c1ccc2c(c1)CCCC2", "outcome": "inactive"},
      {"smiles": "O=C(O)/C=C/c1ccccc1", "outcome": "inactive"},
      {"smiles": "CCOC(=O)OCC/C(SC(=O)OCC)=C(\\C)N(C=O)Cc1cnc(C)nc1N", "outcome": "inactive"},
      {"smiles": "O=C(O)c1ccccc1C(=O)OCc1ccccc1", "outcome": "inactive"},
      {"smiles": "CCCCCCCCCCCCCCCC(=O)NCCO", "outcome": "inactive"},
      {"smiles": "Cc1c(C(C)C)c(=O)n(-c2ccccc2)n1C", "outcome": "inactive"},
      {"smiles": "C=CC(C)(O)CC/C=C(\\C)CC", "note": "(stereo not given)", "outcome": "inactive"},
      {"smiles": "CCS(=O)(=O)CCn1c([N+](=O)[O-])cnc1C", "outcome": "inactive"},
      {"smiles": "NC(=O)NC(=O)Cc1ccccc1", "outcome": "inactive"},
      {"smiles": "Cc1ccccc1C", "outcome": "inactive"},
      {"smiles": "CCCCCC1CCCC(=O)O1", "note": "(stereo not given)", "outcome": "inactive"},
      {"smiles": "COC(=O)CCC(=O)O", "outcome": "inactive"},
      {"smiles": "C=C(C)C(=O)OC", "outcome": "inactive"},
      {"smiles": "CCN(CC)C(=O)C1CN2CCc3cc(OC)c(OC)cc3C2CC1OC(C)=O", "note": "(stereo not given)", "outcome": "inactive"},
      {"smiles": "CC(=O)Nc1ncc([N+](=O)[O-])s1", "outcome": "inactive"},
      {"smiles": "COc1cc2c3cc1Oc1cc(ccc1O)C[C@@H]1c4c(cc(OC)c(O)c4Oc4ccc(cc4)C[C@@H]3N(C)CC2)CC[N+]1(C)C", "outcome": "inactive"},
      {"smiles": "N#CCCOCCOCCC#N", "outcome": "inactive"},
      {"smiles": "CC(=O)/C=C/c1ccco1", "outcome": "inactive"}
    ]}
  ]
}
